# Bioassay records (PubChem)
# Most compounds without a hit are left out; they make up all but 2.4% or so of the library.
# Cruzain inh noDet: blocks cruzain activity in detergent-free assay; purified cruzain, Z-FR-AMC fluorescence, no detergent; Potency, µM, without a hit: max response, negative = inhibition, most hits filed as inhibitors; hit rate 2.3% among 200,000;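 further: plate controls were enzyme without inhibitor for no effect and buffer without enzyme for full effect; nearly all actives have a fitted effect of over 40% in size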
# Target sequence (P25779 123-467 limits assumed): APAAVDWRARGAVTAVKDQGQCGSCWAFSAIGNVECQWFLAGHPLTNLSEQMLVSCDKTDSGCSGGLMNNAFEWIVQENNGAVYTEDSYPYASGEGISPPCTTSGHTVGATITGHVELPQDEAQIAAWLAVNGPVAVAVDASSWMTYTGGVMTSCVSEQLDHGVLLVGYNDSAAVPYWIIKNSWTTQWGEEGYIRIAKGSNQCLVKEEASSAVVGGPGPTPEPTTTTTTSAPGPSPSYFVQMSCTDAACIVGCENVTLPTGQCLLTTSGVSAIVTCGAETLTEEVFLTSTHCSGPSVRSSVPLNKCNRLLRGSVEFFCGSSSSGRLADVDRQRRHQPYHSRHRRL
#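 Purified cruzain at 1.5 nM, pre-incubated 15 min with compound at room temperature in 100 mM sodium acetate pH 5.5, 5 mM DTT, 0.00005% Triton X-100. Reaction started with 2 uM Z-FR-AMC; AMC fluorescence increase over 60 s gives rate.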
# Cruzain Triton: inhibitors of Trypanosoma cruzi cruzain with detergent | P25779 | Potency, µM, inactives show max response, negative = inhibition, usual class: inhibitors | purified cruzain, Z-FR-AMC fluorescence, 0.01% Triton | hit rate 0.43% among 200,000;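 further: plate controls were neutral wells for no effect and buffer without enzyme for full effect; nearly all actives have a fitted effect of over 40% in size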
#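 Cysteine protease activity tested under reducing, mildly acidic conditions (100 mM sodium acetate pH 5.5, 5 mM DTT) plus 0.01% Triton X-100. Cruzain 1.5 nM; substrate Z-FR-AMC 2 uM; 15 min compound preincubation at room temperature.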
# * marks the source's active call; other numbers are inactive results; ? = inconclusive. The call rests on the fitted dose curve; in most records, active means well fitted curve in the direction sought with a large enough effect; inconclusive means small, poorly fitted or top-dose-only effect, or another doubt; inactive means no such curve, though single readings can be large; an effect the other way counts as inactive or inconclusive. Potency means the concentration at half of the fitted maximal effect.
SMILES,Cruzain inh noDet,Cruzain Triton
O=C(Nc1cc(C(F)(F)F)ccc1Cl)C(NCc1ccccc1)c1ccccc1 (stereo unspecified),2%,-5%
CN1CCN(CCCBr)CC1,9%,-6%
CCC1(c2ccc(F)cc2)NC(=O)N(CC(=O)Nc2ccc(-c3nc4ccc(C)cc4s3)cc2)C1=O (stereo unspecified),13µM*,-11%
COc1ccccc1CC(=O)Nc1cc2oc3ccccc3c2cc1OC,-24%,3%
CCOC(=O)c1sc2ccccc2c1S(=O)(=O)Nc1cccc(C(F)(F)F)c1,6%,-10%
COc1cc(NS(=O)(=O)c2ccc(NC(=O)C(C)Oc3ccc(Cl)cc3Cl)cc2)nc(OC)n1 (stereo unspecified),16%,-19%
CC(C)Oc1ccc(CNS(=O)(=O)c2ccc(-c3cc(C(F)(F)F)on3)s2)cc1,?,0%
CCOC(=O)Cc1csc(NC(=O)COc2ccc(N(C)S(=O)(=O)c3ccc(C)cc3)cc2)n1,-7%,-5%
Nc1nc(-c2ccco2)nc(N2CCCCC2)n1,-17%,-1%
O=C(N/N=C/c1ccncc1)c1cccc(NC(=O)c2ccc(Cl)cc2)c1,-13%,28µM*
C/C(=N\NC(=O)c1ccc(Cl)c(Cl)c1)c1ccc(Br)s1,25µM*,2%
CCNc1cc2oc(=O)c(CN3CCOCC3)c(C)c2cc1C,?,28µM*
C[N@+]1(CCC(=O)c2ccccc2)CC[C@H]2CC[C@H](C2)C1,3%,3%
Cc1cc2nc(-c3cccc(NC(=O)COc4ccc(C(C)C)cc4)c3)oc2cc1C,-5%,0%
Cn1c(=O)c2c(nc(C(=N)SCC(=O)O)n2C)n(C)c1=O,-10%,-15%
Cc1ccc(C(=O)NC(=S)Nc2cccc(-c3nc4ccccc4s3)c2)cc1,?,0%
COc1ccc(NC(=O)Nc2nnc(-c3ccccc3SCc3ccccc3)s2)cc1,10µM*,8%
CCOC(=O)N1CCN(Cc2ccccn2)CC1,-4%,-1%
CC(C)NC(=S)N=Nc1c(O)[nH]c2ccc(C(C)C)cc12,4%,-8%
CCOc1cc(-c2ccc(OC(=O)c3ccc(Cl)cc3)c(OC)c2)cc(=O)c2c(C)oc(C)c12,?,-10%
CN(C)c1ccc(Sc2nnc(NC(=O)Nc3ccc(Cl)cc3Cl)s2)cc1,10µM*,-4%
C=CCn1c(=O)c2ccccc2n2c(SCC(=O)c3ccccc3)nnc12,16µM*,-1%
Cc1ccc(S(=O)(=O)c2c(COC(=O)c3ccccc3Cl)c(-c3ccccc3)nn2C)cc1,20µM*,3%
Cc1nn(-c2ccccc2)c2c1cc1c(=O)[nH]c(=O)nc-1n2-c1cccc(Cl)c1,6%,-3%
COc1ccc(Cl)cc1NC(=O)CSc1ncnc2c1oc1ccccc12,16µM*,-2%
SMILES,Cruzain inh noDet,Cruzain Triton
COc1cc(Nc2nc(SCc3ccccc3F)nc3ccccc23)cc(OC)c1,25%,1%
CC(=O)c1ccc(NC(=O)C(C)OC(=O)c2ccc(NS(=O)(=O)c3ccc(F)c(F)c3)cc2)cc1 (stereo unspecified),16µM*,-7%
COc1ccccc1Nc1nc(-c2sc(NC(=O)c3ccco3)nc2C)cs1,?,-6%
CN(C)CCCn1cnc2cc(Cl)c(Cl)cc21,0%,-6%
Cc1ccc(C)c(N2CCN(C3(c4ccccc4)C(=O)c4ccccc4C3=O)CC2)c1,?,-3%
CCNC(=O)CN1C(=O)NC2(CCCCCC2)C1=O,5%,5%
CCOC(=O)c1ccn(-c2nc(-c3cccc(OC)c3)cc(C(F)(F)F)n2)n1,?,-15%
O=C1NC(=O)N(CCC2=CCCCC2)C(=O)/C1=C\c1cccs1,7%,-3%
O=C(NCc1ccccc1)C(=O)NCC(c1ccc2c(c1)OCO2)N1CCOCC1 (stereo unspecified),-6%,-1%
Cc1ccccc1CNC(=O)CCC(=O)N1CCSc2ccccc21,14%,-1%
CCCN(CCC)CCNC(=O)Cn1ncc2c([nH]c3ccc(C)cc32)c1=O,-1%,0%
CCN(c1ccccc1)S(=O)(=O)c1ccc(Cl)c(NC(=O)COC(=O)c2ccc(Cl)c(N)c2)c1,25µM*,-4%
O=c1cc(-c2ccccc2Cl)oc2cc(O)cc(O)c12,-5%,-10%
COC(=O)c1ccc(-c2csc(NC(=O)c3ccc(S(=O)(=O)N4CCc5ccccc5C4)cc3)n2)cc1,6.3µM*,1%
CCc1ccc(NC(=O)C2CCN(S(=O)(=O)c3ccc4[nH]c5c(c4c3)CCCCC5)CC2)cc1,10µM*,1%
O=c1c2ccccc2nc(-c2ccc(Cl)cc2)n1CCCCOc1ccc(F)cc1,-5%,-2%
Cc1nc(NC(=O)c2ccco2)sc1-c1csc(Nc2ccc(Cl)cc2Cl)n1,13µM*,-3%
CC(C)Oc1ccc(CNS(=O)(=O)c2ccc3c(c2)C(C)(C)C(=O)N3C)cc1,-12%,0%
Cc1cc(C=O)c(C)n1-c1ccc(Oc2ccc([N+](=O)[O-])cn2)cc1,-10%,-4%
O=C(COC(=O)/C=C/c1ccc(OC(F)F)cc1)Nc1ccc(S(=O)(=O)N2CCCC2)cc1,-1%,-3%
O=C(Nc1ccc(OC(F)(F)F)cc1)C(Cc1ccccc1)NS(=O)(=O)c1cccc2nsnc12 (stereo unspecified),7%,-4%
Cc1ccc(C)c2c1[nH]c1ccccc12,9%,-11%
CCCC(=O)Nc1sc(C)c(-c2ccc(C(C)CC)cc2)c1C#N (stereo unspecified),7.9µM*,9%
Cc1cccc(CN2C(=O)N/C(=C/c3cc(C)n(-c4ccccn4)c3C)C2=O)c1,25µM*,-6%
CCC(=O)C1=C(c2cccc(OC)c2)N(C(=O)CC)n2c(nnc2C2CCCCC2)S1,-6%,-3%
SMILES,Cruzain inh noDet,Cruzain Triton
Cc1cc(C=C2C(=O)c3ccccc3C2=O)c(C)n1-c1ccccc1,?,-4%
COc1ccc(-c2nn(-c3ccccc3)cc2/C=C/C(=O)OCC(=O)Nc2ccc(C#N)cc2)cc1,?,-13%
Cc1ccc(-n2nc3ccc(NC(=O)/C=C/c4ccco4)cc3n2)cc1,16µM*,-7%
N[C@H]1[C@@H](C(=O)O)[C@H]2C=C[C@H]1C2,10%,8%
NCCNS(=O)(=O)c1ccc(N)cc1,-7%,0%
C[C@@H](C(=O)Nc1ccc2ccccc2c1)[C@@H]1C[C@@]1(C)[C@@H](NC(=O)c1ccccc1)c1ccccc1,?,-2%
Cc1ccc(S(=O)(=O)N(C)Cc2nc(-c3ccccc3)oc2C)cc1,-5%,-4%
CCc1nnc2c(Nc3cccc(F)c3)nc3ccc(C(=O)c4ccccc4)cc3n12,6%,-2%
Cc1ccc(-c2nc3ccccc3s2)cc1NC(=S)NC(=O)/C=C/c1ccco1,16µM*,0%
O=c1ccc2cc(OC3OC(CO)C(O)C(O)C3O)c(O)cc2o1 (stereo unspecified),13µM*,7.9µM*
COc1ccc2[nH]c3c(c2c1)CCNC3=O,-3%,-3%
ONC(=Nc1ccc(Cl)cc1)c1ccc(Cl)cc1,-6%,-7%
CCCc1nc2ccccc2n1CCOc1ccccc1,0%,-6%
CCN(CC)S(=O)(=O)c1ccc(Cl)c(NC(=O)COC(=O)c2cc(-c3ccccc3Cl)nc3ccccc23)c1,10µM*,-4%
CC(C)NC(=O)CSc1nc(-c2cccs2)cc(-c2ccccc2)c1C#N,20µM*,-7%
CCc1ccc(OCC(=O)Nc2cc3oc4ccccc4c3cc2OC)cc1,1%,0%
